Screening data: PubChem BioAssay, several laboratories
Only some compounds are listed: those with a hit (about 32% of all), similar ones and a draw of the others.
PostGolgi ctrl: growth inhibition of yeast control strain, primary screen, counter-screen for post-Golgi transport modulator project; efflux-deficient yeast background strain, growth absorbance A615, 16 h; inhibition, % at 10 µM; 98,000 compounds, 5% hits; AID 738, 2007
CYP2C9 activ: human CYP2C9 activators, primary screen, biochemical, luminescence; Cytochrome P450 2C9 (Homo sapiens), P11712; recombinant CYP2C9, luciferin-H conversion; active compounds read high; factor 1 = untreated enzyme, 0 = blocked; activation factor at 5 µM; 96,000 compounds, 1.4% hits; AID 1024, 2008;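 active means activation factor of 2 or more for CYP2C9 at a 5 µM dose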;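 further: 0 = sulfaphenazole-blocked wells and 1 = vehicle-only wells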
CYP2C19 inh: blockers of cytochrome P450 2C19 activity – biochemical, luminescence, ADME assay, primary screen. P33261. CYP2C19 Supersomes, luciferin-H EGE luminescence, 30 min. inhibition, % at 5 µM. 96,000 compounds, 21% hits;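 active means CYP2C19 inhibition above a set limit at 5 µM in the primary screen, cut at about 50% in these data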;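 further: plate controls were negative control wells for no effect and 2.5 mM tranylcypromine positive control for full effect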
Target sequence (P33261 whole entry, looked up): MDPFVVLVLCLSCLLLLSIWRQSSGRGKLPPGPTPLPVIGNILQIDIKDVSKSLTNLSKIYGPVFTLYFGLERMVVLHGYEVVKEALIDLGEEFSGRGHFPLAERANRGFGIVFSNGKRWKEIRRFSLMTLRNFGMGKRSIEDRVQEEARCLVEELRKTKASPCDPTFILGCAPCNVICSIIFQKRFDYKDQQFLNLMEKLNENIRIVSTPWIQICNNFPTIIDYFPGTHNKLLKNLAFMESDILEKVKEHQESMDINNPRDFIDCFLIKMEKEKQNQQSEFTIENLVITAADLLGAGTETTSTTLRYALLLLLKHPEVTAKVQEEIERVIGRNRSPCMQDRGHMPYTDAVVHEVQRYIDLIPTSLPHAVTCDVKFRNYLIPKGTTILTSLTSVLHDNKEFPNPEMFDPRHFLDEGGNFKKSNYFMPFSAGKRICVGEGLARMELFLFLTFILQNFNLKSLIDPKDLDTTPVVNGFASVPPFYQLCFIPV
CYP2C9 inh: blockers of cytochrome P450 2C9 activity – biochemical, luminescence, ADME assay, primary screen. P11712. CYP2C9 Supersomes, luciferin-H conversion. inhibition, % at 5 µM. 96,000 compounds, 20% hits;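 active means blocking of liver enzyme CYP2C9 beyond about 50% at 5 µM, limit read from the data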
PostGolgi yeast: phenotypic screen on post-Golgi transport, primary screen; post-Golgi transport phenotypic cell assay; inhibition, % at 10 µM; 98,000 compounds, 0.9% hits;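 further: yeast cells grown in 1536-well plates; yeast grown about 18 h at 30C before absorbance read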
CYP2C19 act: human CYP2C19 activators, primary screen, biochemical, luminescence; Cytochrome P450 2C19 (Homo sapiens), P33261; recombinant CYP2C19, luciferin-H EGE luminescence; active compounds read high; 0 = fully inhibited enzyme, 1 = untreated enzyme; activation factor at 5 µM; 96,000 tested, under 10 active;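 active means activation factor of at least 2 at 5 µM in the primary screen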;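 further: 0 = wells with 2.5 mM tranylcypromine and 1 = vehicle-only wells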
Active calls of the source: *; x = not tested or not shown. Unless noted, no stated cut-off is given here; in the data, active means inhibition above about 30%; inactive means the rest.

SMILES	PostGolgi ctrl	CYP2C9 activ	CYP2C19 inh	CYP2C9 inh	PostGolgi yeast	CYP2C19 act
O=C(c1ccco1)N1CCN=C1SCc1cccnc1	-2.1	1.1	12.4	-7.3	30.1*	0.9
CCCc1[nH]nc2c1C(Cc1ccccc1)C(C#N)=C(N)O2 (stereo unspecified)	2.2	0.9	67.9*	5.9	-1.3	0.3
Cc1cccc(N2CCN(C(=O)C34CC5CC(CC(C5)C3)C4)CC2)c1C	51.3*	0.7	21.5	28.6	-4.1	0.8
CN(C)C(=O)Cn1nc(-c2ccccc2)c2ccccc2c1=O	3.9	1	22.3	4.5	-1.3	0.8
Cc1ccc(-c2nnc(Nc3ccccc3)o2)cc1	4.1	0.8	44.9	22.4	-0.5	0.6
CN1CCN(C2CCCCCC2)CC1	14.4	x	x	x	7.3	x
CC1CCCN(CCOCCOc2ccc(Cl)cc2Br)C1 (stereo unspecified)	21.6	1.1	43.3	-9.6	102.7*	0.6
CCOc1ccccc1OCC(=O)Nc1nnc(C)s1	3.0	0.9	-5.0	5.6	-1.3	1.1
COC(=O)Cc1c(C)nc2nc(-c3ccco3)[nH]n2c1=O	6.9	x	x	x	2.4	x
c1ccc(CSc2nnc(-c3cccs3)o2)cc1	10.3	0.7	39.3	28.4	-4.0	0.6
COc1cc(C2Nc3cc(Cl)c(S(N)(=O)=O)cc3S(=O)(=O)N2)ccc1OCc1ccccc1 (stereo unspecified)	4.3	0.3	66.0*	69.7*	1.5	0.3
O=C(O)CCC(=O)Nc1ccc(S(=O)(=O)N2CCCC2)cc1	3.7	0.8	50.5*	24.3	10.1	0.5
Cc1noc(C)c1CSc1nnc(-c2c[nH]c3ccccc23)n1-c1ccc(Cl)cc1	2.9	1	-7.4	0.1	-7.4	1.1
CCn1cc(C(=O)NC2CCc3ccccc32)c(=O)c2ccc(C)nc21 (stereo unspecified)	27.7	1.1	23.6	-5.7	-0.6	0.8
COC(=O)c1ccc(NC(=O)COc2ccc(S(=O)(=O)N3CCCCC3)cc2)cc1	-0.5	0.4	36.8	64.2*	8.1	0.6
CCOc1ccc(C(=S)N2CCCC2)cc1	-1.4	0.8	88.9*	21.3	-0.3	0.1
Cc1ccc2cc(CN(CCO)Cc3nnnn3Cc3ccc(F)cc3)c(=O)[nH]c2c1	-5.1	0.6	31.6	41.5	36.9*	0.7
COC(=O)Cc1c(C)nc2nc(NCc3cccc([N+](=O)[O-])c3)[nH]n2c1=O	1.1	0.9	4.1	7.6	-0.9	1
COc1ccc(/C=N/NC(=O)Nc2cccc3nsnc23)c(OC)c1	-0.9	0.9	-0.2	6.9	7.1	1
COc1ccccc1NC(=O)CSc1nc(N)cc(N)n1	-5.4	1.7	71.5*	-73.0	-9.4	0.3
Cc1cccc(C(=O)/C=C2/c3ccccc3CC(C)(C)N2C)c1	24.2	0.1	86.8*	85.2*	14.3	0.1
Cc1ccccc1N(CC(=O)N/N=C/c1ccc(N(C)C)cc1)C(=O)c1ccccc1	1.6	0.1	88.9*	93.3*	8.6	0.1
Cc1ccc(O)c(C(=O)c2coc(=N)c(C(=O)NC(C)C)c2)c1	0.7	1.1	33.2	-7.1	-4.7	0.7
COc1cccc(CN2CCN(S(=O)(=O)c3ccc(Br)cc3)CC2)c1	4.3	0.4	86.4*	61.0*	-6.0	0.1
COc1ccc(C(=O)N2CCCN(C)CC2)cc1S(=O)(=O)N1CCCc2ccccc21	-7.2	0.5	18.0	50.3*	2.0	0.8
SMILES	PostGolgi ctrl	CYP2C9 activ	CYP2C19 inh	CYP2C9 inh	PostGolgi yeast	CYP2C19 act
Cc1cc(C(=O)NCc2cc(C(=O)O)oc2C)c(C)o1	-0.3	1	-5.5	1.0	5.0	1.1
COc1ccc(C2CC2/C(=N/OC(=O)c2cccs2)c2ccccc2)cc1 (stereo unspecified)	40.2*	0.1	71.0*	93.7*	20.0	0.3
O=C(OCC(=O)N1CCN(c2ccccc2)CC1)c1ccc2ccccc2n1	5.4	2.3*	-0.7	-130.4	-0.3	1
Cc1cccc(S(=O)(=O)C(C#N)c2nc3ccccc3nc2N2CCOCC2)c1 (stereo unspecified)	24.7	0.4	29.4	56.4*	-0.5	0.7
O=C(CCC(=O)OCC(=O)c1cccc([N+](=O)[O-])c1)Nc1ccccc1Cl	2.4	1.2	-6.6	-16.2	21.0	1.1
CCCCN(CC)S(=O)(=O)c1ccccc1	-2.8	1.1	81.0*	-12.3	7.1	0.2
CCOc1ccc(N2C(=O)CC(N3CCC(NC(=O)Nc4ccccc4)CC3)C2=O)cc1 (stereo unspecified)	11.9	0.4	89.6*	58.7*	1.6	0.1
CC1CN(C(=O)c2ccccc2Sc2ccccc2C#N)CC(C)O1 (stereo unspecified)	3.9	0.8	21.7	21.7	16.0	0.8
COc1ccc2cc(C(c3nnnn3C(C)(C)C)N3CCc4ccccc4C3)c(=O)[nH]c2c1 (stereo unspecified)	6.0	0.1	65.0*	94.0*	2.3	0.3
CC1Cc2ccccc2N1C(=O)CN(C)S(=O)(=O)c1cccc2cccnc12 (stereo unspecified)	12.3	1.9	27.4	-88.5	3.3	0.7
Cc1sc2nc3n(c(=O)c2c1C)NC(=O)CC3	-1.9	x	x	x	-1.9	x
CC1CCCCC1NC(=O)CC1Oc2ccccc2NC1=O (stereo unspecified)	3.5	1.9	0.6	-88.7	-12.3	1
COCCn1c(SCC#N)nnc1-c1ccccc1	1.2	0.7	36.0	29.7	0.7	0.6
CC(C)(C)C(=O)NC(=S)Nc1ccccc1C(=O)Nc1ccccc1	0.6	1	17.6	-3.7	-4.6	0.8
CC/C(=C1/C(=O)CC(C)(C)C(C(=O)OC)C1=O)N1CCCC1 (stereo unspecified)	11.9	0.9	3.8	5.7	-1.4	1
CCN1C=C(C(=O)OC)C(c2cccc(C)c2)C(C(=O)OC)=C1	17.7	0.3	69.8*	74.2*	9.3	0.3
CCOc1ccc(NC(=O)CSc2nnc(C)n2CCCOC)cc1	8.8	0.9	26.8	9.1	9.1	0.7
COc1cc(C(=S)N2CCCC2)cc(OC)c1O	8.1	1	60.7*	4.6	3.9	0.4
